Data published in PubChem BioAssay (NCI).
This is part of a sample that, as a whole, favours compounds with a hit. Of some 83,000 tested, about 20% had one in any assay.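 For each line, cells grew in 96-well plates with the test compound present at a single concentration for 48 hours.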 A number with no mark means an inactive call. Active and inactive are the calls of the source. Rule for the calls: active = growth percent below 10; inactive = the rest.

Tested on: HL-60(TB) leukemia
Assay: NCI-60 one-dose screen, 48 h (100 = growth as untreated, 0 = no growth, -100 = all killed)
Conditions: 10 µM unless noted

Structure (SMILES) | growth
COc1ccc(-c2nn(-c3cccc(NC(=O)c4cccc(C(F)(F)F)c4)c3)cc2-c2ccncc2)cc1Cl | 4.23% (active)
CCC(C)[C@H](NC(=O)Nc1cc(C(F)(F)F)cc(C(F)(F)F)c1)C(=O)N[C@@H](Cc1cn(C)cn1)C(=O)OC (stereo partly drawn) | -78.4% [100 µM] (active)
CN1C(=O)N(C)C2C1NN=c1s/c(=C\c3ccc(Cl)cc3Cl)c(=O)n12 (stereo not drawn) | -26.9% (active)
COc1ccc(C2=Nn3c(nnc3-c3cc(Cl)cc(Cl)c3Cl)SC2)cc1 | -32% (active)
COc1ccc(Nc2ncnc3ccc(-c4cncc(NS(C)(=O)=O)c4)cc23)cc1Cl | 3.01% (active)
Cc1ccc(S(=O)(=O)c2nc(-c3ccccc3)oc2SCC(N)=O)cc1 | 65.3%
COc1ccc(/C(=C/c2ccc3ccccc3c2)c2nn[nH]n2)cc1OC | -1.21% (active)
Cn1c2ccccc2c2c3c(c4c5cc(Br)ccc5n(C)c4c21)C(=O)N(O)C3=O | -33.2% (active)
Cc1nc2sc(C(=O)Nc3cccc4ccccc34)c(N)c2cc1C(=O)/C=C/c1ccccc1 | 4.48% (active)
CCOC(=O)c1c(C)nc2c(c1N)CC(=O)N2CCc1ccccc1 | -3.38% (active)
CCCOc1ccc(/C=N/Nc2cc(C)nc3ccc(Br)cc23)cc1 | 55.3%
O=C1NC(=S)NC(=O)C1=Cc1cn(Cc2cn(Cc3cccc4ccccc34)nn2)c2ccccc12 | 106%
COc1cc(/C=C/C(=O)C(C(=O)/C=C/c2ccc(OC(=O)CCNc3nnc(C)s3)c(OC)c2)C(=O)CCNc2nnc(C)s2)ccc1OC(=O)CCNc1nnc(C)s1 | -40.1% (active)
